According to PubChem BioAssay (Tox21):
“And” between values parts separate entries of the source, which are not always exact repeats. Equal values may be shown once. Inconclusive results are not listed. Some structures have more than one record in an assay (separate samples or runs), and their calls can disagree. The source made the active and inactive calls. Unless noted, the call rests on the fitted dose curve; in most records, active means well fitted curve in the direction sought with a large enough effect in the repeat runs; inconclusive means weak or mixed curves; inactive means no such curve, though single readings can be large; an effect the other way counts as inactive or inconclusive.

Key:
[1] = qHTS assay to identify small molecule agonists of the peroxisome proliferator-activated receptor delta (PPARd) signaling pathway - cell viability counter screen (AID 743211); further: nearly all actives have a fitted effect of over 55% in size; further: potency means the concentration at half of the fitted maximal effect
How it was run: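 Multiplexed format: after the 2 h room-temperature LiveBLAzer B/G FRET step, CellTiter-Glo was added to the same wells. Luminescence after 30 min gave cell viability; compound exposure was 17 h at 37C.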

[2] = qHTS assay to identify small molecule antagonists of the peroxisome proliferator-activated receptor delta (PPARd) signaling pathway - cell viability counter screen (AID 743213); further: nearly all actives have a fitted effect of over 50% in size; further: potency means the concentration at half of the fitted maximal effect
How it was run: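 PPARd-bla HEK293H cells (3000/well) got compound plus 300 nM L165041 agonist for 17 h at 37 C. Viability in the same wells came from CellTiter-Glo luminescence after 30 min at room temperature.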

[3] = biological target: Peroxisome proliferator-activated receptor delta (Homo sapiens) (UniProt Q03181); assay: qHTS assay to identify small molecule antagonists of the peroxisome proliferator-activated receptor delta (PPARd) signaling pathway (AID 743215; active means well fitted inhibition curve with a large enough effect in the signal ratio in the repeat runs, not every such curve was filed as active; the % refers to the signal ratio;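 further: cells stimulated with agonist L165041 at 300 nM final during compound exposure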; further: potency means the concentration at half of the fitted maximal effect)
Sequence of Peroxisome proliferator-activated receptor delta (Homo sapiens) (Q03181 whole entry, looked up): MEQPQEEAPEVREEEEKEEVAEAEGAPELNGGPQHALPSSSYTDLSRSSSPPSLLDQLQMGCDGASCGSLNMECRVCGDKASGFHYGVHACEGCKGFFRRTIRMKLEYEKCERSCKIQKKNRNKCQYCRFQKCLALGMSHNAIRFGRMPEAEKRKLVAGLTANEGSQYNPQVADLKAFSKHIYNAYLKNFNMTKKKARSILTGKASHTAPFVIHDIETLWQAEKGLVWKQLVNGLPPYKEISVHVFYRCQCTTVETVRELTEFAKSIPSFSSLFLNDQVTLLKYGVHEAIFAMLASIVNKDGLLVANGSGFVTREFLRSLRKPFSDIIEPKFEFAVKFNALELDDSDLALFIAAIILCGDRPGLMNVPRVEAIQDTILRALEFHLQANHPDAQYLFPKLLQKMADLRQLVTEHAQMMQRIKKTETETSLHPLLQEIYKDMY
How it was run: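 Agonist L165041 (300 nM final) added with compound to PPARd-bla HEK293H UAS-bla reporter cells; 17 h incubation at 37 C. Read-out: LiveBLAzer FRET substrate, 2 h at room temperature, fluorescence intensity.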

[4] = qHTS assay to identify small molecule agonists of the farnesoid-X-receptor (FXR) signaling pathway - cell viability counter screen (AID 743218); further: nearly all actives have a fitted effect of over 45% in size; further: potency means the concentration at half of the fitted maximal effect
How it was run: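 Viability counter screen in the same wells: CellTiter-Glo luminescence, 30 min room-temperature incubation, measured after the beta-lactamase read. Cells were GeneBLAzer FXR-UAS-bla HEK 293T, compound-treated 16 h at 37C.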

[5] = qHTS assay to identify small molecule antagonists of the farnesoid-X-receptor (FXR) signaling pathway - cell viability counter screen (AID 743221; active means well fitted cell-killing curve with a large enough effect in the repeat runs, not every such curve was filed as active; further: nearly all actives have a fitted effect of over 50% in size; further: potency means the concentration at half of the fitted maximal effect)
How it was run: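 CellTiter-Glo, 30 min RT, luminescence; same wells as the LiveBLAzer FRET read. Cells: FXR-UAS-bla HEK 293T. Treatment: compound with chenodeoxycholic acid 50 uM final, 16 h at 37 C.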

[6] = qHTS assay to identify small molecule agonists of the vitamin D receptor (VDR) signaling pathway - cell viability counter screen (AID 743224); further: nearly all actives have a fitted effect of over 50% in size; further: potency means the concentration at half of the fitted maximal effect
How it was run: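 Counter screen run in the same wells as the VDR-bla reporter assay: CellTiter-Glo luminescence, 30 min at room temperature, after 16 h compound treatment at 37C of cells pre-plated for 4 h.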

[7] = qHTS assay to identify small molecule antagonists of the vitamin D receptor (VDR) signaling pathway - cell viability counter screen (AID 743225); further: on the % scale 0 is the no-effect control and ±100 the full control effect; nearly all actives have a fitted effect of over 50% in size
How it was run: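 Cytotoxicity toward the VDR-bla HEK 293T line was scored by ATP-based CellTiter-Glo luminescence, read in the wells already used for the beta-lactamase readout after 16 h compound treatment under 3 nM 1-alpha,25-dihydroxyvitamin D3 stimulation.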

[8] = qHTS assay to identify small molecule agonists of the NFkB signaling pathway (AID 1159509; active means well fitted curve in the direction sought with a large enough effect in the signal ratio in the repeat runs, not every such curve was filed as active; the % refers to the signal ratio; further: series mostly up to about 61 µM; on the % scale 0 is the no-effect control and ±100 the full control effect)
How it was run: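 Beta-lactamase reporter assay run in quantitative high-throughput format on an NF-kB-responsive ME-180 line, with 5 hr compound treatment and a FRET-based blue/green fluorescence readout.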

[9] = qHTS assay to identify small molecule agonists of the NFkB signaling pathway - cell viability counter screen (AID 1159515; calls by dose curve; further: series mostly up to about 61 µM; on the % scale 0 is the no-effect control and ±100 the full control effect; nearly all actives have a fitted effect of over 55% in size)
How it was run: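 Read by CellTiter-Glo luminescence (30 min, room temperature) in the wells also used for the beta-lactamase FRET read. ME-180 NFkB-bla cells at 2,000 per well were plated overnight, then exposed to compound for 5 hr at 37 C.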

[10] = qHTS assay to identify small molecule agonists of the endoplasmic reticulum stress response signaling pathway - cell viability counter screen (AID 1159517; calls by dose curve; further: nearly all actives have a fitted effect of over 50% in size; further: potency means the concentration at half of the fitted maximal effect)
How it was run: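 Cytotoxicity of test compounds toward ESRE-bla HeLa cells was assessed after 5 hr exposure. The luminescent CellTiter-Glo signal was measured 30 min after reagent addition.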

[11] = biological target: Nuclear receptor ROR-gamma (Homo sapiens) (UniProt P51449); assay: qHTS assay to identify small molecule antagonists of the retinoid-related orphan receptor gamma (ROR-gamma) signaling pathway (AID 1159521; further: nearly all actives have a fitted effect of over 50% in size; further: potency means the concentration at half of the fitted maximal effect)
How it was run: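 Readout: ONE-Glo luciferase luminescence, 30 min at room temperature. System: Tet-on RORγ CHO, RORE-LUC. Sequence: compound 2 h, doxycycline 1 uM final, 16 h at 37 C.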

[12] = qHTS assay to identify small molecule agonists of the AP-1 signaling pathway - cell viability counter screen (AID 1159525; calls by dose curve; further: nearly all actives have a fitted effect of over 55% in size)
How it was run: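 Each titration point was normalised to DMSO and tetra n-octyl ammonium bromide controls. The read was Cell Titer Glo luminescence after 30 min at RT, following 5 h compound exposure of ME-180 AP-1-bla cells at 37 °C.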

[13] = qHTS assay to identify small molecule agonists of the AP-1 signaling pathway (AID 1159526; calls by dose curve; further: on the % scale 0 is the no-effect control and ±100 the full control effect)
[14] = biological target: Peroxisome proliferator-activated receptor delta (Homo sapiens) (UniProt Q03181); assay: qHTS assay to identify small molecule agonists of the peroxisome proliferator-activated receptor delta (PPARd) signaling pathway (AID 743212; calls by dose curve;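 further: HEK293H cells with PPARd UAS beta-lactamase reporter GeneBLAzer system; on the % scale 0 is the no-effect control and ±100 the full control effect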)
How it was run: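 Beta-lactamase reporter read by fluorescence (LiveBLAzer B/G FRET, 2 h, room temperature). Test agents, in DMSO, incubated at 37 C with PPARd-bla HEK293H cells.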

[15] = biological target: Bile acid receptor (Homo sapiens) (UniProt Q96RI1); assay: qHTS assay to identify small molecule antagonists of the farnesoid-X-receptor (FXR) signaling pathway (AID 743217; active means well fitted inhibition curve with a large enough effect in the signal ratio in the repeat runs, not every such curve was filed as active; the % refers to the signal ratio; further: on the % scale 0 is the no-effect control and ±100 the full control effect)
Sequence of Bile acid receptor (Homo sapiens) (Q96RI1 whole entry, looked up): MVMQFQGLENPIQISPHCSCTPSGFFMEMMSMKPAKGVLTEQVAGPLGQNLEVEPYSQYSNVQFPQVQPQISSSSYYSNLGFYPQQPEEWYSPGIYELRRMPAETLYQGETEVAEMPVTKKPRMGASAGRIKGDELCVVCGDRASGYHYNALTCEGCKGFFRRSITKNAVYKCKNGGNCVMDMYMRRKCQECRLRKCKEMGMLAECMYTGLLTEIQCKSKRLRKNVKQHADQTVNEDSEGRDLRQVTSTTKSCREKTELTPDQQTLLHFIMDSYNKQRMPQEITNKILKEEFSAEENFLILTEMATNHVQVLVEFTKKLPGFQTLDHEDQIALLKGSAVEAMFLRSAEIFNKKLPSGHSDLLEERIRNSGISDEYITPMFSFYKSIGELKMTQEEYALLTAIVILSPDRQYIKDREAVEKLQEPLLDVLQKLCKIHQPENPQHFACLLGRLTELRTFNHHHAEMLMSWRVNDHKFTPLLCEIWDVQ
How it was run: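 Antagonist mode: chenodeoxycholic acid at 50 uM final stimulates a UAS-driven beta-lactamase reporter in HEK 293T FXR-bla cells during 16 h, 37C compound exposure. Read-out is FRET substrate fluorescence after 2 h at room temperature.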

[16] = biological target: Vitamin D3 receptor (Homo sapiens) (UniProt P11473); assay: qHTS assay to identify small molecule agonists of the vitamin D receptor (VDR) signaling pathway (AID 743222; calls by dose curve; further: on the % scale 0 is the no-effect control and ±100 the full control effect)
Sequence of Vitamin D3 receptor (Homo sapiens) (P11473 whole entry, looked up): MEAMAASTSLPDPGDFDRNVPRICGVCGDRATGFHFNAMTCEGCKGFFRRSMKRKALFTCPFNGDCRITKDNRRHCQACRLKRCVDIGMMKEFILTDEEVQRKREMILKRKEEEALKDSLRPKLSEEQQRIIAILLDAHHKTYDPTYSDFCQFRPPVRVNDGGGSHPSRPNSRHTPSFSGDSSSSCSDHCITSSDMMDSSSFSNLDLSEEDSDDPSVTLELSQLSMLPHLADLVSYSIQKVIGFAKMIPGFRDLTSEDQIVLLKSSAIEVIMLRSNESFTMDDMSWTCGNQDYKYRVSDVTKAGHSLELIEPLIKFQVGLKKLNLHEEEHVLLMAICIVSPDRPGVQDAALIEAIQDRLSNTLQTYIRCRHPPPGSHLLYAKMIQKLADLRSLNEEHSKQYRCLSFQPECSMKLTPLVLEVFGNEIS
How it was run: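 Agonist mode, beta-lactamase reporter: fluorescence from LiveBLAzer B/G FRET substrate (2 h, room temperature) read after 16 h compound treatment at 37 C of VDR-bla cells, which were pre-incubated 4 h after seeding.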

[17] = biological target: Bile acid receptor (Homo sapiens) (UniProt Q96RI1); assay: qHTS assay to identify small molecule agonists of the farnesoid-X-receptor (FXR) signaling pathway (AID 743220; active means well fitted activation curve with a large enough effect in the signal ratio in the repeat runs, not every such curve was filed as active; the % refers to the signal ratio; further: on the % scale 0 is the no-effect control and ±100 the full control effect)
How it was run: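 FXR-UAS-bla HEK 293T cells carrying a UAS-driven beta-lactamase reporter were plated for 5 h at 37C/5% CO2, then exposed to DMSO-dissolved Tox21 10K compounds for 16 h at 37C. A LiveBLAzer B/G FRET substrate was loaded for 2 h at room temperature before fluorescence reading.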

[18] = qHTS assay to identify small molecule antagonists of the retinoid-related orphan receptor gamma (ROR-gamma) signaling pathway - cell viability counter screen (AID 1159520); further: nearly all actives have a fitted effect of over 50% in size; further: potency means the concentration at half of the fitted maximal effect
How it was run: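 Tet-on ROR gamma CHO cells (1,000/well) were plated 4 hr, given compounds in DMSO for 2 hr at 37 C, then induced with 1 uM final doxycycline for 16 hr. Viability was read as ATP by CellTiter-Glo luminescence after 30 min.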

[19] = biological target: Vitamin D3 receptor (Homo sapiens) (UniProt P11473); assay: qHTS assay to identify small molecule antagonists of the vitamin D receptor (VDR) signaling pathway (AID 743223; active means well fitted inhibition curve with a large enough effect in the signal ratio in the repeat runs, not every such curve was filed as active; the % refers to the signal ratio; further: on the % scale 0 is the no-effect control and ±100 the full control effect)
How it was run: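 After VDR-bla cells are plated and left 4 h at 37C, DMSO-dissolved compounds and 3 nM (final) calcitriol agonist are added. Incubation continues 16 h at 37C; FRET beta-lactamase substrate then develops 2 h at room temperature.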

[20] = qHTS assay to identify small molecule agonists of the endoplasmic reticulum stress response signaling pathway (AID 1159516; active means well fitted activation curve with a large enough effect in the signal ratio in the repeat runs, not every such curve was filed as active; the % refers to the signal ratio; further: on the % scale 0 is the no-effect control and ±100 the full control effect)
How it was run: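 Ratiometric FRET readout (405 nm excitation; 460 and 530 nm emission) of a beta-lactamase gene driven by the ER stress response element, after 2 hr substrate loading. HeLa ESRE-bla cells were seeded overnight and treated with compounds for only 5 hr at 37 C.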

COc1cccc2c1C(=O)c1c(O)c3c(c(O)c1C2=O)C[C@@](O)(C(=O)CO)C[C@@H]3O[C@H]1C[C@H](N)[C@H](O)[C@H](C)O1
inactive: Potency [1] | Potency [2] | Potency [4] | Potency [5] | Potency [6] | Potency [7] | outcome [8] | Potency [9] | Potency [10] | Potency [11] | Potency [12] | outcome [13]
active: Potency [3] 1.55 µM and 2.98 µM

CC(C)=CCCC(C)CCO (stereo unspecified)
inactive: Potency [1] | outcome [14] | Potency [2] | Potency [5] | Potency [6] | Potency [7] | outcome [8] | Potency [9] | Potency [10] | Potency [11] | Potency [12] | outcome [13]

O=C1c2cccc(O)c2C(=O)c2c(O)cccc21
inactive: Potency [1] | outcome [14] | Potency [3] | Potency [15] | Potency [4] | Potency [5] | outcome [16] | Potency [6] | Potency [7] | outcome [8] | Potency [9] | Potency [10] | Potency [11] | Potency [12]

O=C(Nc1ccc([N+](=O)[O-])cc1Cl)c1cc(Cl)ccc1O
inactive: outcome [17] | outcome [8] | Potency [9] | Potency [11] | activation [13] 4.2% [at 15.8 µM]
active: Potency [1] 219 nM and 259 nM | Potency [2] 1640 nM | Potency [4] 1.38 µM and 1.16 µM | Potency [5] 3260 nM | Potency [6] 549 nM and 651 nM | Potency [18] 1.54 µM and 920 nM

O=C(O)c1ccccc1Nc1cccc(C(F)(F)F)c1
inactive: Potency [1] | Potency [2] | Potency [3] | Potency [5] | Potency [6] | Potency [7] | outcome [8] | Potency [9] | Potency [10] | Potency [18] | Potency [11] | outcome [13]

COc1ccc(OC)c(C(O)CNC(=O)CN)c1 (stereo unspecified)
inactive: Potency [1] | outcome [14] | Potency [2] | Potency [3] | Potency [15] | Potency [4] | outcome [17] | Potency [5] | outcome [16] | Potency [6] | Potency [7] | outcome [8] | Potency [9] | Potency [10] | Potency [11] | outcome [13]

CC(=O)C1(C)CC2=C(CCCC2(C)C)CC1C (stereo unspecified)
inactive: Potency [1] | outcome [14] | Potency [2] | Potency [3] | Potency [4] | Potency [5] | outcome [16] | outcome [19] | Potency [6] | Potency [7] | outcome [8] | Potency [9] | Potency [10] | Potency [11] | outcome [13]

CC(C)=CCC/C(C)=C\CO
inactive: Potency [1] | Potency [2] | Potency [15] | Potency [4] | outcome [17] | Potency [5] | outcome [16] | outcome [19] | Potency [6] | Potency [7] | Potency [9] | Potency [20] | Potency [10] | Potency [18] | Potency [11] | Potency [12] | outcome [13]

c1cc(-c2ccncc2)ccn1
inactive: Potency [1] | outcome [14] | Potency [2] | Potency [3] | Potency [5] | outcome [16] | Potency [7] | outcome [8] | Potency [9] | Potency [10] | Potency [11] | outcome [13]

CCOC(=O)C(C#N)=C(c1ccccc1)c1ccccc1
inactive: Potency [1] | outcome [14] | Potency [2] | Potency [3] | Potency [15] | Potency [4] | outcome [17] | Potency [5] | Potency [7] | outcome [8] | Potency [9] | Potency [10] | Potency [18] | Potency [12] | outcome [13]

CC(=O)Oc1ccccc1C(=O)Nc1ncc([N+](=O)[O-])s1
active: Potency [18] 3.93 µM and 5.31 µM
inactive: Potency [1] | outcome [14] | Potency [15] | outcome [8] | Potency [9] | Potency [11] | outcome [13]
889 nM (active) and inactive: Potency [10]

COc1cc([C@@H]2c3cc4c(cc3[C@H](O)[C@H]3COC(=O)[C@H]23)OCO4)cc(OC)c1OC
active: Potency [11] 30.6 nM
inactive: Potency [1] | Potency [3] | Potency [5] | outcome [16] | Potency [7] | outcome [8] | Potency [9] | Potency [10] | Potency [18]
